Measured values taken from PubChem BioAssay AID1159580 (chemical genetic matrix, 2015).
Where “and” joins values, the source holds several entries; their conditions need not be identical. Equal values may be shown once. The campaign covered roughly 5,500 compounds. About 2,000 (36%) were called active. Not shown: some 18% with an inconclusive outcome. No stated cut-off is given here; in the data, active means normalized growth mostly below about 0.91 (no sharp cut-off); inconclusive means no clear call, values can overlap the other calls; inactive means mostly above about 0.92. The list shows a part of the results.

Experiment: chemical genetic growth profiling, strain panel (AID 1159580);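 further: tested at 20 µM; growth read once vehicle control cultures reached saturation at 30 °C; 1 = growth at the plate median or of vehicle wells; lower values mean less growth of the strain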
Conditions: S. cerevisiae deletion strains, growth OD

Measured: normalized growth

C[N+](C)(C)CC(O)CC(=O)O (stereo unspecified)
inactive: locus YAL013W, strain DEP1, hits give low values 1.02 | locus YAL021C, strain ccr4, hits give low values 1.01 | locus YAL026C, strain drs2, hits give low values 0.982 | locus YAL030W, strain snc1, hits give low values 0.982 | locus YBL061C, strain skt5, hits give low values 0.977 | locus YBR009C, strain hhf1, hits give low values 1 | locus YBR021W, strain FUR4, hits give low values 0.992 | locus YBR023C, strain chs3, hits give low values 0.985 | locus YBR171W, strain sec66, hits give low values 0.981 | locus YBR229C, strain ROT2, hits give low values 1 | locus YBR231C, strain swc5, hits give low values 0.974 | locus YBR279W, strain paf1, hits give low values 0.998 | locus YCL011C, strain gbp2, hits give low values 0.978 | locus YCL016C, strain dcc1, hits give low values 0.96 | locus YCL029C, strain bik1, hits give low values 1 | locus YCL069W, strain vba3, hits give low values 0.981 | locus YCR088W, strain abp1, hits give low values 0.986 | locus YDL005C, strain med2, hits give low values 0.98 | locus YDL035C, strain GPR1, hits give low values 1.02 | locus YDL040C, strain nat1, hits give low values 0.982 | locus YDL074C, strain BRE1, hits give low values 1.01 | locus YDL101C, strain DUN1, hits give low values 1 | locus YDL134C, strain PPH21, hits give low values 1.01 | locus YDL185W, strain tfp1, hits give low values 0.996 | locus YDL192W, strain arf1, hits give low values 0.997 | locus YDR001C, strain nth1, hits give low values 0.975 | locus YDR069C, strain doa4, hits give low values 1.01 | locus YDR101C, strain arx1, hits give low values 0.983 | locus YDR137W, strain rgp1, hits give low values 0.972 | locus YDR150W, strain NUM1, hits give low values 1.01 | locus YDR159W, strain sac3, hits give low values 1.02 | locus YDR162C, strain NBP2, hits give low values 1 | locus YDR195W, strain ref2 0.96 | locus YDR297W, strain sur2, hits give low values 0.998 | locus YDR318W, strain mcm21, hits give low values 0.999 | locus YDR334W, strain swr1, hits give low values 0.969 | locus YDR335W, strain msn5, hits give low values 0.971 | locus YDR388W, hits give low values 1.01 | locus YDR392W, strain spt3, hits give low values 0.973 | locus YDR502C, strain sam2, hits give low values 1.02 | locus YEL003W, strain gim4, hits give low values 0.986 | locus YEL037C, strain rad23, hits give low values 0.969 | locus YEL061C, strain CIN8 (second series), hits give low values 0.981 | locus YEL061C, strain CIN8, hits give low values 1 | locus YER015W, strain faa2, hits give low values 0.977 | locus YER016W, strain bim1, hits give low values 0.965 | locus YER110C, hits give low values 0.991 | locus YER111C, strain swi4, hits give low values 0.96 | locus YER155C, strain BEM2 (second series), hits give low values 0.965 | locus YER155C, strain BEM2, hits give low values 0.995 | locus YER167W, strain BCK2, hits give low values 0.995 | locus YFR010W, strain ubp6, hits give low values 1 | locus YGL078C, strain dbp3, hits give low values 1 | locus YGL086W, strain mad1, hits give low values 0.998 | locus YGL167C, strain pmr1, hits give low values 0.98 | locus YGL173C, strain kem1, hits give low values 0.968 | locus YGL227W, strain vid30, hits give low values 0.985 | locus YGL240W, strain doc1, hits give low values 0.998 | locus YGL248W, strain PDE1, hits give low values 1 | locus YGL253W, strain hxk2, hits give low values 0.957 | locus YGR078C, strain PAC10, hits give low values 1 | locus YGR135W, strain pre9, hits give low values 0.994 | locus YGR229C, strain SMI1, hits give low values 1.02 | locus YGR252W, strain gcn5, hits give low values 1 | locus YHR013C, strain ard1, hits give low values 0.95 | locus YHR027C, strain rpn1, hits give low values 0.984 | locus YHR030C, strain SLT2, hits give low values 1 and 0.979 | locus YHR079C, strain IRE1 (second series), hits give low values 0.999 | locus YHR079C, strain IRE1, hits give low values 0.976 | locus YHR094C, strain hxt1, hits give low values 0.996 | locus YHR129C, strain ARP1, hits give low values 0.999 | locus YHR142W, strain chs7, hits give low values 0.968 | locus YHR200W, strain rpn10, hits give low values 1 | locus YIL066C, strain RNR3, hits give low values 1.02 | locus YIL073C, strain SPO22, hits give low values 1.04 | locus YIL125W, strain kgd1, hits give low values 1 | locus YIR030C, strain dcg1, hits give low values 0.998 | locus YJL092W, strain hpr5, hits give low values 0.984 | locus YJL095W, strain BCK1 (second series), hits give low values 0.974 | locus YJL095W, strain BCK1, hits give low values 1 and 0.989 | locus YJL115W, strain asf1, hits give low values 0.977 | locus YJL129C, strain trk1, hits give low values 0.983 | locus YJL134W, strain LCB3, hits give low values 1 | locus YJL154C, strain vps35, hits give low values 0.975 | locus YJL164C, strain tpk1, hits give low values 0.989 | locus YJL166W, strain qcr8, hits give low values 1.02 | locus YJL168C, strain set2, hits give low values 0.997 | locus YJL187C, strain SWE1 (second series), hits give low values 1.01 | locus YJR043C, strain POL32, hits give low values 1 | locus YJR066W, strain TOR1, hits give low values 0.929 | locus YJR075W, strain HOC1, hits give low values 1.01
